Screening results: PubChem, Broad Institute
An excerpt weighted towards active compounds, which were near 4% of everything screened.
MITF TRPM1 HTS – increases MITF-driven TRPM1 promoter luciferase signal; AID 588334; actives 0.75% (n = 300,000); SK-MEL-5 TRPM1-promoter luciferase, 24 h; % of positive control, neutral wells = 0; activation, % at 12.5 µM;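 active = mean activation of at least 80% with every replicate also reaching 80%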;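 note: 0% = neutral control wells and 100% = parthenolide positive control wells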
esBAF inh – inhibitors of esBAF chromatin remodeling in mouse ES cells. reporter increase, % at 12.5 µM. Bmi1-luciferase knock-in reporter, 24 h; 100% = twice the neutral-well signal. actives 2% (n = 350,000); in the data active = activation above about 40%;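 note: 0% = median of the plate's neutral control wells and 100% = double that signal; a rise in the Bmi1 reporter signal indicates esBAF inhibition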
EWS-Fli inh – blocks EWS/Fli oncoprotein-driven transcription; A673 NR0B1-luciferase reporter, viability-normalised; inhibition, % at 12.6 µM; actives 0.67% (n = 350,000);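 active = mean inhibition of at least 50% after viability correction, with every replicate also passing that limit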;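 note: firefly luciferase signal divided by Alamar Blue viability fluorescence both relative to DMSO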
TRPM1 prom inh – reduces MITF-dependent TRPM1 promoter luciferase signal; inhibition, % at 12.5 µM; actives 0.83% (n = 330,000); SK-MEL-5 TRPM1 promoter luciferase, 24 h; AID 488899;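 active = mean inhibition across replicates of 60% or more, whatever share of single replicates reaches that level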
PAX8 reporter – lowers PAX8-driven luciferase in RMG-I cells | AID 652154 | actives 1.2% (n = 360,000) | RMG-I TPO-luciferase reporter, SteadyGlo, 24 h | inhibition, % at 12.6 µM;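 active = mean replicate inhibition at least 60% with every replicate also reaching 60%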;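 note: luciferase light reporting Pax8 driven TPO promoter activity; plate controls were median of neutral control wells for no effect and mitoxantrone controls for full effect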
Wnt act – activators of Wnt/beta-catenin signaling | Wnt/beta-catenin reporter cell assay, activator, plate reader | activation, % at 9.35 µM | actives 1.2% (n = 300,000) | AID 743398; in the data active = activation above about 30%, passing the limit was not always enough;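 note: 0% = neutral control wells and 100% = positive control wells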
Numbers without * were called inactive; ? = inconclusive; . = not tested or not shown.

SMILES | MITF TRPM1 HTS | esBAF inh | EWS-Fli inh | TRPM1 prom inh | PAX8 reporter | Wnt act
O=C(Cc1ccccn1)N[C@@H]1CC[C@@H](CCn2cc(-c3ccc(F)cc3)nn2)O[C@@H]1CO | . | . | -1.8 | . | . | .
Cc1nn2c(=O)cc(COC(=O)c3c(F)cccc3Cl)nc2s1 | 61.3 | 31.4 | -87.8 | -57.6 | -191.6 | 50.3*
O=C1C(=NO)CCCc2ccccc21 | 7.9 | 14.3 | -1.9 | -3.2 | 10.1 | -1.8
COc1cccc(S(=O)(=O)N2CCC3(CC2)CN[C@@H](CO)c2[nH]c4cc(OC)ccc4c23)c1 | . | . | -1.7 | . | . | .
Cc1cn2c(N)c(/C=C3\C=Nc4ccccc43)c(=O)nc2s1 | . | . | -56.3 | -44.5 | -68.2 | 38.5*
CCCC#Cc1cnc2c(c1)C(=O)N([C@@H](C)CO)C[C@@H](C)[C@@H](CN(C)C(=O)Cc1ccncc1)O2 | . | -0.1 | 3.7 | . | . | .
CCCNC(=O)N[C@H]1C=C[C@H](CC(=O)NC2CCCCC2)O[C@H]1CO | . | -0.4 | 0.4 | . | -7.9 | .
CO[C@H](CN(C)S(=O)(=O)c1ccccc1)[C@@H](C)CN(Cc1ccccc1Cl)[C@@H](C)CO | . | -3.9 | 7.9 | . | . | .
CN(C)c1ccc(/C=C/c2cccc[n+]2[O-])cc1 | . | 9.6 | -64.4 | -90.6 | -83.7 | 25.5
O=C(CN1C(=O)CCC1=O)Nc1nc(-c2ccc3ccccc3c2)cs1 | 66.7 | . | -76.7 | -60.1 | -110.6 | 43.9*
O=C(Nc1nc2c(s1)CCCC2)c1ccc2ncsc2c1 | . | -8.5 | -25.8 | . | -99.0 | 41.6*
Oc1ccc(Br)cc1/C=N/n1cnc2ccccc21 | 27.7 | 53.4* | . | -25.1 | . | .
COc1ccc(NC(=O)Nc2cccc3c2O[C@@H](CN(C)C(=O)Nc2ccc4c(c2)OCO4)[C@@H](C)CN([C@H](C)CO)C3=O)cc1 | . | 9.2 | -5.7 | . | . | .
O=C(C[C@@H]1CC[C@@H]2[C@H](COC[C@@H](O)CN2C(=O)Nc2ccc(Cl)c(Cl)c2)O1)NCc1ccc(Cl)c(Cl)c1 | . | 10.5 | 7.6 | . | 73.8* | .
CCOc1cc(CNc2ccc3c(c2)OCCO3)cc(Br)c1OC | -60.0 | -57.3 | . | 61.9* | . | .
N=c1cc(C2(O)CCCCC2)n2c(nc3ccccc32)s1 | . | . | . | -14.8 | -42.3 | 44.7*
CN(C)C(=O)C[C@H]1C[C@@H]2c3cc(NC(=O)c4ccc5c(c4)OCO5)ccc3O[C@@H]2[C@@H](CO)O1 | . | 1.6 | -9.7 | . | . | .
Cc1cc(C(=O)OCC(=O)c2ccc(Br)s2)no1 | -7.4 | 1.7 | 1.1 | 10.6 | . | 0.1
COc1ccc(-c2csc(COC(=O)C(C)(C)C)n2)cc1 | 40.9 | . | -19.6 | -35.4 | -55.1 | 11.0
CS(=O)(=O)Nc1ccc2c(c1)[C@H]1C[C@H](CC(=O)NCc3ccccc3)O[C@@H](CO)[C@H]1O2 | . | 4.2 | 1.3 | . | 4.1 | .
Clc1ccc2ccc3cccnc3c2n1 | 14.6 | -3.6 | 3.1 | -4.7 | -36.2 | -0.9
CC(C)C#Cc1ccc2c(c1)O[C@@H](CN(C)C(=O)C1CCCCC1)[C@@H](C)CN([C@@H](C)CO)S2(=O)=O | . | 2.3 | 7.6 | . | . | .
CS(=O)(=O)N1[C@@H]2Cn3c(ccc(-c4ccc(F)cc4)c3=O)[C@H]1[C@@H](C(=O)N1CCOCC1)[C@@H]2CO | . | 1.7 | -10.2 | . | . | .
Cc1ccc(OCC(=O)Nc2sc3c(c2C#N)CCC3)cc1C | . | ? | . | -50.5 | -101.1 | 0.8
C[C@H]1CN([C@@H](C)CO)C(=O)c2cccc(NS(=O)(=O)c3cn(C)cn3)c2O[C@@H]1CN(C)Cc1ccc(C(=O)Nc2ccccc2N)cc1 | . | . | 0.1 | . | -14.0 | .
SMILES | MITF TRPM1 HTS | esBAF inh | EWS-Fli inh | TRPM1 prom inh | PAX8 reporter | Wnt act
CCOc1cccc(C(=O)Nc2ccc3ccccc3c2)c1 | . | -30.2 | 32.1 | -10.0 | -24.1 | 35.7*
Cc1cnn(C(=S)NCCc2ccccc2)c1 | . | 45.7* | . | -77.6 | . | .
O=C(Nc1ccccc1)N1CCCCN2[C@@H](CO)[C@@H](c3ccc(C#Cc4ccccc4)cc3)[C@@H]2C1 | . | . | 43.1 | . | 107.3* | .
O=C(Nc1ccc2oc(-c3ccccc3)nc2c1)C1CCCO1 (stereo not drawn) | 88.0* | . | -127.3 | -83.0 | -190.8 | 23.6
CC(=O)c1c(C)nc(Nc2nc3ccccc3s2)nc1C | . | . | -38.8 | . | -133.3 | 38.1*
O=C(Nc1ccc(F)c(F)c1)NC1CCCCC1 | 39.2 | 65.9* | . | -35.0 | -69.6 | 18.0
O=C(C[C@H]1CC[C@H]2[C@@H](COC[C@@H](O)CN2S(=O)(=O)c2ccccc2Cl)O1)N1CCC(Cc2ccccc2)CC1 | . | 2.1 | 22.7 | . | 80.2* | .
O=C(Nc1ccc(N2CCCC2)c(Cl)c1)c1ccco1 | 48.1 | 13.6 | . | -41.4 | . | 40.8*
